Data: PubChem BioAssay (Tox21)
Results filed as inconclusive are left out. Active and inactive are the calls of the source. Unless noted, the call rests on the fitted dose curve; in most records, active means well fitted curve in the direction sought with a large enough effect in the repeat runs; inconclusive means weak or mixed curves; inactive means no such curve, though single readings can be large; an effect the other way counts as inactive or inconclusive.

How the values were obtained:
[1] = qHTS assay to identify small molecule agonists of the peroxisome proliferator-activated receptor delta (PPARd) signaling pathway - cell viability counter screen (AID 743211); further: nearly all actives have a fitted effect of over 55% in size
Summary of the method: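 Tox21 library compounds, delivered in DMSO, were incubated 17 h with PPARd-bla HEK293H cells; cytotoxicity was taken from CellTiter-Glo luminescence read 30 min after reagent addition.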

[2] = target: Peroxisome proliferator-activated receptor delta (Homo sapiens) (UniProt Q03181); assay: qHTS assay to identify small molecule agonists of the peroxisome proliferator-activated receptor delta (PPARd) signaling pathway (AID 743212; calls by dose curve)
Summary of the method: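 HEK293H PPARd-bla cells; 5 h preincubation 37 C/5% CO2; compound (DMSO) 37 C; LiveBLAzer B/G FRET substrate 2 h RT; fluorescence intensity.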

[3] = qHTS assay to identify small molecule antagonists of the peroxisome proliferator-activated receptor delta (PPARd) signaling pathway - cell viability counter screen (AID 743213); further: nearly all actives have a fitted effect of over 50% in size
Summary of the method: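 PPARd-bla HEK293H cells (3000/well) got compound plus 300 nM L165041 agonist for 17 h at 37 C. Viability in the same wells came from CellTiter-Glo luminescence after 30 min at room temperature.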

[4] = target: Peroxisome proliferator-activated receptor delta (Homo sapiens) (UniProt Q03181); assay: qHTS assay to identify small molecule antagonists of the peroxisome proliferator-activated receptor delta (PPARd) signaling pathway (AID 743215; active means well fitted inhibition curve with a large enough effect in the signal ratio in the repeat runs, not every such curve was filed as active; the % refers to the signal ratio;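 further: cells stimulated with agonist L165041 at 300 nM final during compound exposure; series mostly up to about 62 µM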)
Summary of the method: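 PPARd-bla HEK293H cells (UAS-bla reporter) preincubated 5 h, then given compound plus 300 nM final L165041 agonist for 17 h at 37 C. Beta-lactamase activity read by LiveBLAzer B/G FRET substrate fluorescence after 2 h at room temperature.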

[5] = target: Bile acid receptor (Homo sapiens) (UniProt Q96RI1); assay: qHTS assay to identify small molecule antagonists of the farnesoid-X-receptor (FXR) signaling pathway (AID 743217; active means well fitted inhibition curve with a large enough effect in the signal ratio in the repeat runs, not every such curve was filed as active; the % refers to the signal ratio)
Summary of the method: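 FXR-UAS-bla HEK 293T cells (beta-lactamase reporter) given compound plus chenodeoxycholic acid (50 uM final), 16 h at 37C. LiveBLAzer B/G FRET substrate added for 2 h at room temperature; fluorescence read.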

[6] = qHTS assay to identify small molecule agonists of the farnesoid-X-receptor (FXR) signaling pathway - cell viability counter screen (AID 743218); further: nearly all actives have a fitted effect of over 45% in size
Summary of the method: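 FXR-UAS-bla HEK 293T cells exposed to compounds for 16 h at 37C. Cytotoxicity read in the same wells by CellTiter-Glo luminescence after 30 min at room temperature, following the beta-lactamase FRET read.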

[7] = target: Bile acid receptor (Homo sapiens) (UniProt Q96RI1); assay: qHTS assay to identify small molecule agonists of the farnesoid-X-receptor (FXR) signaling pathway (AID 743220; active means well fitted activation curve with a large enough effect in the signal ratio in the repeat runs, not every such curve was filed as active; the % refers to the signal ratio)
Summary of the method: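 Beta-lactamase reporter under UAS control in GeneBLAzer FXR HEK 293T cells (5000/well) measured with LiveBLAzer FRET substrate after 2 h at room temperature. Compound exposure lasted 16 h at 37C.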

[8] = qHTS assay to identify small molecule antagonists of the farnesoid-X-receptor (FXR) signaling pathway - cell viability counter screen (AID 743221; active means well fitted cell-killing curve with a large enough effect in the repeat runs, not every such curve was filed as active; further: nearly all actives have a fitted effect of over 50% in size)
Summary of the method: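 Cytotoxicity is taken from ATP luminescence (CellTiter-Glo, 30 min, room temperature) in FXR-bla HEK 293T cells previously incubated 16 h at 37 C with compound and chenodeoxycholic acid at 50 uM final.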

[9] = target: Vitamin D3 receptor (Homo sapiens) (UniProt P11473); assay: qHTS assay to identify small molecule agonists of the vitamin D receptor (VDR) signaling pathway (AID 743222; calls by dose curve)
Summary of the method: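 VDR-bla cells plated 4 h at 37 C, then exposed to compounds for 16 h at 37 C. Beta-lactamase reporter activity measured by fluorescence after 2 h room-temperature loading with LiveBLAzer B/G FRET substrate.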

[10] = target: Vitamin D3 receptor (Homo sapiens) (UniProt P11473); assay: qHTS assay to identify small molecule antagonists of the vitamin D receptor (VDR) signaling pathway (AID 743223; active means well fitted inhibition curve with a large enough effect in the signal ratio in the repeat runs, not every such curve was filed as active; the % refers to the signal ratio)
Summary of the method: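 Quantitative HTS in VDR-bla reporter cells stimulated with 1alpha,25-dihydroxyvitamin D3, 3 nM final. Compound exposure 16 h, 37C, 5% CO2. Read-out: beta-lactamase FRET substrate fluorescence, 2 h RT.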

[11] = qHTS assay to identify small molecule antagonists of the vitamin D receptor (VDR) signaling pathway - cell viability counter screen (AID 743225); further: nearly all actives have a fitted effect of over 50% in size
Summary of the method: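 Same-well multiplex: following 16 h treatment of HEK 293T cells carrying a UAS-driven beta-lactamase reporter with compound and agonist (3 nM final), and a 2 h FRET substrate step, CellTiter-Glo was added and luminescence read after 30 min.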

[12] = qHTS assay to identify small molecule agonists of the NFkB signaling pathway (AID 1159509; active means well fitted curve in the direction sought with a large enough effect in the signal ratio in the repeat runs, not every such curve was filed as active; the % refers to the signal ratio; further: series mostly up to about 61 µM)
Summary of the method: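 ME-180 NFkB-bla, 2,000 cells/well, overnight plating; cpd pinned in DMSO, 5 h 37 C; B/G FRET substrate 1.5 h RT; ex 405, em 460/530 nm.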

[13] = qHTS assay to identify small molecule agonists of the NFkB signaling pathway - cell viability counter screen (AID 1159515; calls by dose curve; further: series mostly up to about 61 µM; nearly all actives have a fitted effect of over 55% in size)
Summary of the method: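 NFkB-bla ME-180 cells, 2,000/well, plated overnight at 37 C; compound added for 5 hr at 37 C. Viability read in the same wells as the bla reporter, by CellTiter-Glo luminescence after 30 min at room temperature.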

[14] = qHTS assay to identify small molecule antagonists of the retinoid-related orphan receptor gamma (ROR-gamma) signaling pathway - cell viability counter screen (AID 1159520); further: nearly all actives have a fitted effect of over 50% in size
Summary of the method: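 Cytotoxicity was read from cellular ATP (CellTiter-Glo luminescence) after 16 hr at 37 C with 1 uM doxycycline induction. The inducer was added 2 hr after compound transfer to Tet-on ROR gamma CHO cells.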

[15] = target: Nuclear receptor ROR-gamma (Homo sapiens) (UniProt P51449); assay: qHTS assay to identify small molecule antagonists of the retinoid-related orphan receptor gamma (ROR-gamma) signaling pathway (AID 1159521)
Summary of the method: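 Inducible-expression reporter assay: doxycycline (1 uM final) switched on RORγ in CHO cells bearing a ROR response element-luciferase construct, with test compounds present from 2 h beforehand. Decreased luminescence after 16 h defined antagonist activity.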

[16] = qHTS assay to identify small molecule agonists of the AP-1 signaling pathway - cell viability counter screen (AID 1159525; calls by dose curve; further: nearly all actives have a fitted effect of over 55% in size)
Summary of the method: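 Luminescent ATP readout (Cell Titer Glo, 30 min RT), normalised to DMSO and tetra n-octyl ammonium bromide controls. Cells were ME-180 AP-1-bla in 0.5% dialyzed FBS Opti-MEM, with a 5 h, 37 °C compound exposure.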

[17] = qHTS assay to identify small molecule agonists of the AP-1 signaling pathway (AID 1159526; calls by dose curve)
[18] = qHTS assay to identify small molecule agonists of the vitamin D receptor (VDR) signaling pathway - cell viability counter screen (AID 743224)
Summary of the method: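 VDR-bla cells, 4 h after plating, exposed to compounds for 16 h at 37C; viability then read in the same wells as CellTiter-Glo luminescence after 30 min at room temperature, following the bla FRET read.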

[19] = qHTS assay to identify small molecule agonists of the endoplasmic reticulum stress response signaling pathway - cell viability counter screen (AID 1159517; calls by dose curve)
Summary of the method: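 HeLa cells carrying an ESRE-driven beta-lactamase reporter receive compound for 5 hr at 37 C. Cell viability is then gauged with CellTiter-Glo by luminescence, 30 min at room temperature.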

Measured: Potency

Vitamin D3 receptor (Homo sapiens), sequence (P11473 whole entry, looked up): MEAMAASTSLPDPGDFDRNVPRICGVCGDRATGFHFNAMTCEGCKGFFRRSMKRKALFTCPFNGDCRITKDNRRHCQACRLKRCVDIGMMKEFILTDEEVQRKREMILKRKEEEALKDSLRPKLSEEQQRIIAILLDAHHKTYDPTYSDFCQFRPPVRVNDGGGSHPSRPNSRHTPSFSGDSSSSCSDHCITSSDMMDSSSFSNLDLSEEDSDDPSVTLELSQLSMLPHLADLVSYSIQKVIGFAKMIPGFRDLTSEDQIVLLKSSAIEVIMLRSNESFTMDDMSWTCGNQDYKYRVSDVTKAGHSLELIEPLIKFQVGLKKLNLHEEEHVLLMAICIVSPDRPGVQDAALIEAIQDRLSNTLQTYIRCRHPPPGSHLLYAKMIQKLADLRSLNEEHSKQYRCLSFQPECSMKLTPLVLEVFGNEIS
Peroxisome proliferator-activated receptor delta (Homo sapiens), sequence (Q03181 whole entry, looked up): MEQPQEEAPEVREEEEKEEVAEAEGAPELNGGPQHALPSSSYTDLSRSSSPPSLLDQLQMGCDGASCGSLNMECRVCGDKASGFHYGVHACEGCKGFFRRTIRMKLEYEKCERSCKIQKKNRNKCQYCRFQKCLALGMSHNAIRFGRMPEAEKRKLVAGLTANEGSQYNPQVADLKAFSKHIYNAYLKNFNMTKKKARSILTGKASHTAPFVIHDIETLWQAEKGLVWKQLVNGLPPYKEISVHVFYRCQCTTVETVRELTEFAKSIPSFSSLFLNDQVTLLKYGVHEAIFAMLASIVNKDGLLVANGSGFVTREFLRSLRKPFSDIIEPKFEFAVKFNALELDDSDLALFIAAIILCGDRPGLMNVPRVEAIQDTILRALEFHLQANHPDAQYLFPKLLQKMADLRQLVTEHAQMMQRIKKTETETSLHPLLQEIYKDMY
Bile acid receptor (Homo sapiens), sequence (Q96RI1 whole entry, looked up): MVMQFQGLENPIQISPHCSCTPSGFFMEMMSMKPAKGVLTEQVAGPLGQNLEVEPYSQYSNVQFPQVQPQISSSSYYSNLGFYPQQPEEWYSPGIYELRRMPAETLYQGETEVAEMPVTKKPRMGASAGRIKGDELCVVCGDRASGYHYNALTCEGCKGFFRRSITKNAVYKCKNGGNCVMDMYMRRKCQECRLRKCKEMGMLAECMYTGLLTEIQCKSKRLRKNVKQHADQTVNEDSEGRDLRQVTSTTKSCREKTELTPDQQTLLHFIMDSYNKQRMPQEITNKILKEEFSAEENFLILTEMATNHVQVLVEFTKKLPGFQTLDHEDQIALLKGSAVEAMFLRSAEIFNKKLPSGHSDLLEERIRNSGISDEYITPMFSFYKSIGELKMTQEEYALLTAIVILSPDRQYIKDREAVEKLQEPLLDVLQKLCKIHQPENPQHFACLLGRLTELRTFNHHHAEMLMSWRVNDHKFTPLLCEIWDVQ

NC(CO)C(=O)NNCc1ccc(O)c(O)c1O (centres undefined)
inactive: [1] | [2] | [3] | [4] | [5] | [6] | [7] | [8] | [9] | [10] | [11] | [12] | [13] | [14] | [15] | [16] | [17]

CC1=C(C(=O)O)N2C(=O)[C@@H](NC(=O)[C@H](N)c3ccc(O)cc3)[C@H]2SC1
inactive: [1] | [3] | [5] | [6] | [7] | [9] | [10] | [18] | [11] | [12] | [13] | [19] | [14] | [16] | [17]

CCCOC(OCCC)OCCC
inactive: [1] | [2] | [4] | [5] | [6] | [7] | [8] | [9] | [10] | [18] | [11] | [12] | [13] | [14] | [15] | [16] | [17]

BrCc1cccc(Oc2ccccc2)c1
inactive: [1] | [3] | [4] | [6] | [8] | [9] | [10] | [11] | [12] | [13] | [14] | [16] | [17]

C=C(C)C(=O)OCC(C)(C)COC(=O)C(=C)C
inactive: [1] | [2] | [3] | [4] | [6] | [8] | [18] | [11] | [12] | [13] | [19] | [14] | [15] | [16] | [17]

C=C(C)C(=O)OCc1ccccc1
inactive: [1] | [2] | [3] | [5] | [6] | [7] | [8] | [9] | [18] | [11] | [12] | [13] | [19] | [14] | [15] | [16] | [17]

CCn1ccc(NS(=O)(=O)c2ccc(N)cc2)nc1=O
inactive: [1] | [2] | [3] | [4] | [6] | [8] | [18] | [11] | [12] | [13] | [19] | [14] | [15] | [16] | [17]

CCC(C)(CCC(C)C)C(=O)O (centres undefined)
inactive: [1] | [2] | [3] | [4] | [6] | [8] | [10] | [18] | [11] | [12] | [13] | [19] | [14] | [16] | [17]
